Bioassay records as filed in PubChem BioAssay.
Only a selection was taken, and hits are over-represented in it overall.
Pf Dd2 inh: qHTS Primary assay for Inhibitors of Plasmodium falciparum Dd2 growth in vitro | Potency, µM (series often up to 28.9 µM), for the others: at the highest dose activity, negative = inhibition, most hits filed as inhibitors | P. falciparum Dd2 growth, SYBR Green, 72 h | 4.3% of 120,000 active; active = well fitted inhibition curve with a large enough effect;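 note: plate controls were DMSO vehicle for no effect and reference drug for full effect; nearly all actives have a fitted effect of over 65% in size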
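Readout: SYBR Green fluorescence, 485 nm excitation, 535 nm emission, after ~16 h lysis at 37C. Before that, Dd2-infected red cells (2.5% hematocrit) grew 72 h with compound, 29 uM top final concentration.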
Numbers without * were called inactive; i = inactive; [ ] = another dose, or the depositor's remark. Potency is the fitted concentration of half-maximal effect.

SMILES	Pf Dd2 inh
COc1ccc(C(=O)NC2CCN(c3ccc(C)cc3)C2=O)cc1F (stereo not given)	i
O=C(Cn1cncn1)N1CCN(Cc2ccccn2)[C@@H]2CS(=O)(=O)C[C@@H]21	2%
O=C1CCN(S(=O)(=O)c2ccccc2)CCCN(C(=O)NCc2ccccc2)CCN1	2%
Cc1ccc(-c2nnc(Nc3cccc(Cl)c3)c3ccccc23)cc1S(=O)(=O)N1CCOCC1	6%
CCOCC(=O)N1CCCC(c2nc(-c3ccccc3)no2)CCNC(=O)CC1 (stereo not given)	14%
CN(C)C[C@@H]1CN(C)C[C@H]1NC(=O)c1ccc(Cn2ccnc2)o1	-6%
COc1cccc(C(=O)N2CCc3[nH]nc(C(=O)NC4CCN(C)CC4)c3C2)c1	6%
CC(C)(C)OC(=O)N1CCC(c2c(C(=O)Nc3cccc(C(F)(F)F)c3)cnn2-c2ccc(F)cc2F)CC1	11µM*
CS(=O)(=O)c1ccc(-c2cnc([C@@H]3COCCN3C3CCOCC3)[nH]2)cc1	6%[44.1 µM]
Cc1ccc(-c2n[nH]c3c2C(c2cccc(O)c2)N(c2ccc(C(=O)O)cc2)C3=O)cc1 (stereo not given)	21%
O=C(c1cccs1)N1CCC(N[C@H](c2ccccc2)C2CC(O)C2)CC1 (stereo not given in full)	-18%
O=[S+]1([O-])NCC2(CCCN(Cc3ccc(F)cc3)C2)Nc2ccccc21 (stereo not given)	i
COC[C@]1(O)CCN(C(=O)C2(c3ccc(OC)cc3)CC2)CC1(C)C	-1%
COc1ccc2c(C)c(C(=O)N3CCC(c4nc(C(C)C)no4)CC3)oc2c1	9%
CCNC(=O)CC1=C2CCCCC2N(C)C1=O (stereo not given)	-17%
Cc1ccc(-c2cc(-c3cccnc3)c3cncn3c2)cn1	i
COc1ccc2c(c1)c(=O)c(S(=O)(=O)c1ccc(Cl)cc1)cn2Cc1cc(C)ccc1C	11µM*
O=C(c1ccco1)N(Cc1cccnc1)c1nc2c(F)cccc2s1	i
COCCCNC(=O)N1CCCCC1c1nc(CCOc2cccc(C)c2)no1 (stereo not given)	-25%
O=C(c1ccccc1F)N1CCC(N2CCOCC2=O)CC1	15%
COc1ccc(C(=O)NC2CCCN(c3cc(-c4ccc(F)cc4)[nH]n3)C2)cc1 (stereo not given)	-11%
COc1ccc2[nH]cc(CCNC(=O)C3CCCCC(=O)N3Cc3ccccc3)c2c1 (stereo not given)	-26%
O=C(c1ccc(CS(=O)(=O)c2c(Cl)cccc2Cl)o1)N1CCN(c2ccccc2)CC1	11µM*
O=C(CCNc1c(-c2cccc(F)c2)nc2cnccn12)NCc1ccc(Cl)cc1	-3%
Cn1cc(NC(=O)CN2CCC(N3CCCC(C(=O)N4CCCC4)C3)CC2)cn1 (stereo not given)	-10%
SMILES	Pf Dd2 inh
Cc1nc(N2CCC(NC(=O)Cc3ccccc3Cl)CC2)cc(C(F)(F)F)n1	-3%
CCOc1cccc(CNCCCSc2nnnn2C)c1	-4%
O=C(O)CCCNc1cc(N2CCN(C3CCCCC3)CC2)c2noc3c2c1C(=O)c1ccccc1-3	11µM*
CCc1ccccc1NC(=O)CSc1nc(-c2ccccc2OC)nc2c1Cc1c(CO)cnc(C)c1O2	-12%
CCOc1ccccc1NC(=O)CSc1c2c(nc3ccc(Cl)cc13)CCCC2	i
O=C(Cn1nc2c(cc1=O)CCCCC2)NCCn1cnc2ccccc2c1=O	-5%
CCOC(=O)C1CCCN(S(=O)(=O)c2cc3c4c(c2)CC(=O)N4CCC3)C1 (stereo not given)	-9%
CC(C)(C)OC(=O)N1CCC(c2c(C(=O)Nc3ccc4c(c3)OCCO4)cnn2-c2ccc(F)cc2F)CC1	4µM*
COc1ccc(N(Cc2cccs2)C(=O)c2ccco2)cc1	10µM*
COc1ccc(-c2nc3cc(C)ccc3cc2CN2CCCC(O)C2)cc1OC (stereo not given)	-19%
Cc1cn2nc(C(=O)Nc3cccc(F)c3C)cc2c(N(C)Cc2ccccc2)n1	-3%
COc1ccc(C(=O)N2CCC3(CC(C)=NO3)C2)cc1 (stereo not given)	5%[44.1 µM]
COc1cccc(-c2nc(N3CCOCC3)cc3c2CN(Cc2ccccc2)C3=O)c1OC	11µM*
CN(Cc1cccnc1)C(=O)C1C2C(=O)N(c3ccc(CCO)cc3)C[C@@]23C=C[C@@H]1O3 (stereo not given in full)	-6%
Cc1ccc2nsnc2c1S(=O)(=O)N[C@@H]1CC[C@@H](N)C1	-2%
O=C(c1ccncc1)N1CCCN(Cc2cccnc2)c2ccccc21	i
c1ccc(CNC[C@H]2Cn3c(-c4ccc5c(c4)OCCO5)cnc3CO2)cc1	11µM*
COCCNC(=O)[C@@H]1C[C@H](Oc2ccccc2)CN1C(=O)Nc1ccc2c(c1)OCCO2	31%
O=C(c1ccco1)N1CCN(C(=O)c2nnn3c2COC(c2ccccc2)C3)CC1 (stereo not given)	i
O=C1NCCCCCCN(S(=O)(=O)c2ccccc2)[C@H]2CCCC[C@@H]12	i
O=C(NCCc1ccc(Cl)cc1)c1ccc(Cn2c(=O)[nH]c3ccccc3c2=O)cc1	-19%
N#Cc1cccc(C(=O)N2CCC3(CC2)CN(C2CCC2)CC3CO)c1 (stereo not given)	-10%
COc1cc(NC(=O)CSc2nc(-c3ccccc3)no2)cc(OC)c1	1.1µM*
Cc1ccc(-c2nnc(Nc3cccc(Cl)c3)c3ccccc23)cc1S(=O)(=O)N1CCN(C)CC1	-5%
COc1cc(CN2CCC3(CCN(CC4CC4)CC3)C(CO)C2)ccc1F (stereo not given)	8.9µM*
SMILES	Pf Dd2 inh
CCOc1ccccc1CNCc1cccn1-c1nnc(N2CCN(c3ccccc3)CC2)s1	7.1µM*
CCC1Oc2ccc(NC(=O)C(CC)c3ccccc3)cc2CN(Cc2ccccc2)C1=O (stereo not given)	-15%
COc1ccc(CC(=O)Nc2ccc3ncnc(N4CCCCC4)c3c2)c(Cl)c1	-22%
Cc1cn(CC(=O)N2CCOCC(O)C2)c(=O)[nH]c1=O (stereo not given)	2%
Cc1oc2ccn(C)c(=O)c2c1C(=O)NCc1ccccc1F	i
CC(C)n1cnnc1CC1CCCN(C(=O)c2n[nH]c3ccccc23)C1 (stereo not given)	-3%
Cc1ccc(C(=O)NCCn2cccc2-c2nc(-c3ccc4c(c3)OCO4)no2)cc1C	-30%
Cc1ccc(C#N)c(-c2cc(NCc3cccnc3)nc3[nH]ccc23)n1	-24%
Cc1ccc(CNC(=O)c2ccc3nc(SCc4ccc(F)cc4)[nH]c3c2)cc1	i
CCCCN1C(=O)c2ccccc2C(C(=O)Nc2nc(C)cs2)C12CCCC2 (stereo not given)	5µM*
O=C1NC(=NC2CCCCC2)C2(CCN(Cc3cccnc3)CC2)N1c1cc(F)cc(F)c1	43%
Cc1ccc(C(=O)N2CCC(n3cc(-c4nc(C5CC5)no4)nn3)C2)s1 (stereo not given)	10µM*
CC(C)C[C@@H]1N[C@H](C(=O)O)Cc2cn(Cc3nccn3C)c3cccc1c23	i
CCOC(=O)Cc1csc(NC(=O)C2CC(=O)N(c3n[nH]c4cccc(F)c34)C2)n1 (stereo not given)	-1%
O=C1NC2(CCN(Cc3ccncc3)C2)Oc2ccccc21 (stereo not given)	14%[44.1 µM]
Cc1cccc(OCc2ccc(-c3nc(C#N)c(N4CCN(c5ccccc5)CC4)o3)o2)c1	10µM*
CCCCC(=O)NC1CCN(c2cn[nH]c(=O)c2)CC1	2.8µM*
O=C(O)c1cc2c(s1)CN(C1CCCC1)C2	-3%
